# Laboratory results from PubChem BioAssay AID652104 (National Center for Advancing Translational Sciences (NCATS), 2013).
# In all, about 410,000 compounds went through this assay and about 7,200 (1.8%) were called active. Where a call stands in place of a potency, no number is given. About 7% were inconclusive and are not listed. The full list was thinned out, with actives kept by preference. Unmarked numbers belong to inactive results. Calls come from the whole dose curve; as a rule, active = well fitted activation curve with a large enough effect; inconclusive = small, poorly fitted or top-dose-only effect, or another doubt; inactive = no such curve, though single readings can be large or run the other way.
# Assay: qHTS of TDP-43 Inhibitors; note: nearly all actives have a fitted effect of over 50% in size
# Settings: TDP-43 expressing yeast growth rescue, BacTiter-Glo, 24 h; series mostly up to 46.1 µM
# Text: The goal of this project is to identify new chemical probes capable of reversing the toxicity associated with TDP-43 which is associated with frontotemporal lobar degeneration and amyotrophic lateral sclerosis. These compounds will provide a complementary approach to deciphering the tangled mechanisms of toxicity and protection that we have uncovered through genome-wide genetic screens and are beginning to uncover in a large-scale proteomics analysis with mass spectroscopy.
# To this end, a miniaturized assay was developed to be screened against the Molecular Libraries Small Molecule Repository (MLSMR) to discover TDP-43 inhibitors. Please note that in the set-up this yeast-based assay compounds that inhibit as TDP-43, have a read-out as activators.
# NIH Chemical Genomics Center [NCGC]
# NIH Molecular Libraries Probe Centers Network [MLPCN]
# Assay Submitter (PI): Susan Lindquist, Whitehead Institute/MIT
# Dispense 2.5 microL yeast galactose medium per 1536-well plate, pin compound, dispense 2.5 microL TDP-43 expressing yeast in galactose medium at OD600=0.02 (pregrown in raffinose medium to mid-log phase) per well, incubate for 24 hr at 30 deg C, and cell growth will be measured using 5 microL of Bactiter/Glo reagent to entire plate and read using Luminescence Protocol in ViewLux.
# Potency is the fitted concentration of half-maximal effect.
SMILES,Potency,growth rescue (activation)
Cc1nnc(N2CCC(C(=O)Nc3ccc(F)cc3)CC2)c2nn(-c3ccc(Cl)cc3)c(C)c12,inactive,–
COC(=O)c1cnn(-c2ccc(C(=O)Nc3ccc(OC(F)(F)F)cc3)cc2)c1N,–,12.1% [at 9.22 µM]
CN=C(c1ccccc1)c1c(C)cccc1C,inactive,–
COc1ccc(N)c(C)c1,inactive,–
Cc1ccc(-c2nn3c(=O)cc(CN4CCN(S(=O)(=O)c5ccc(Cl)cc5)CC4)nc3s2)cc1,inactive,–
CCCCn1c(=S)[nH]c2ncccc2c1=O,inactive,–
CC(C)CC(=O)NCC(c1ccc2c(c1)OCO2)N1CCN(c2ccc(F)cc2)CC1 (configuration not stated),inactive,–
COc1cc(OC)c(N(C)C(=O)c2cc3c(=O)oc4ccccc4c3s2)cc1Cl,inactive,–
CCOC(=O)CSc1ncc(-c2cccc(Cl)c2)cn1,inactive,–
O=C(Nc1ccc(S(=O)(=O)N2CCC(c3nc4ccccc4s3)CC2)cc1)c1ccccc1F,inactive,–
CC(=O)Nc1ccc(NC(=O)CSc2nnnn2-c2ccccc2F)cc1,inactive,–
Nc1ccccc1Sc1ccc(C(F)(F)F)cc1[N+](=O)[O-],11.2 µM (active),–
CCc1noc(C)c1C(=O)N1CCN(S(=O)(=O)c2cccc(C(F)(F)F)c2)CC1,inactive,–
COc1cc2c(cc1OC)C(c1cccc([N+](=O)[O-])c1)=NCC2,inactive,–
CCOC(=O)c1c(S(=O)(=O)NCC(=O)Nc2ccc(Cl)c(C(F)(F)F)c2)c(C)n(C)c1C,inactive,–
CCOc1ccc(S(=O)(=O)N2CCN(C(=S)NCC3CCCO3)CC2)cc1 (configuration not stated),inactive,–
CCOc1ccc(C(=O)c2cn(Cc3ccccc3OC)c3ccc(F)cc3c2=O)cc1,inactive,–
O=C(Nc1ccc2nc(SCC(=O)N3CCCc4ccccc43)sc2c1)c1ccc(Cl)cc1,inactive,–
CCC(C(=O)Nc1cc(OC)ccc1OC)n1c(=O)c(C(F)(F)F)nc2ccccc21 (configuration not stated),inactive,–
Cn1c(=O)c2c(-c3ccccc3Br)n(Cc3ccccc3)cc2n(C)c1=O,22.4 µM (active),–
CCc1ccc(NC(=O)C2CCCN2S(=O)(=O)c2ccc3nc(-c4ccccc4)[nH]c3c2)cc1 (configuration not stated),inactive,–

SMILES,Potency,growth rescue (activation)
N#C/C(=C\c1cccc(F)c1)c1nc(-c2cc3c(ccc4ccccc43)oc2=O)cs1,inactive,–
CCCCC12CN3CC(C)(CN(C1)C3c1ccc(O)c(OC)c1)C2=O (configuration not stated),inactive,–
CC1COc2ccccc2N1S(=O)(=O)c1ccccc1 (configuration not stated),inactive,–
COc1ccc(-n2c(SC)nc3sc4c(c3c2=O)CCN(C(C)=O)C4)cc1,inactive,–
O=C(NCc1ccc(Cl)cc1)c1cc2c(nc3sccn32)s1,inactive,–
Cc1cc(Br)ccc1NC(=O)Cn1cnc2sc(C)c(S(=O)(=O)N3CCN(C)CC3)c2c1=O,inactive,–
CCn1c(SCC(=O)Nc2ccccc2F)nc2c(c1=O)SC(C)C2 (configuration not stated),35.5 µM (active),–
Cc1c(C(N)=O)sc2ncn(CCOc3ccccc3)c(=O)c12,inactive,–
CCN(CC)S(=O)(=O)c1ccc2nc(CSc3nnnn3-c3ccc(O)cc3)[nH]c2c1,inactive,–
COc1cccc(NC(=O)Cn2c(=O)cc(C)c3c(C)nn(-c4cccc(F)c4)c32)c1,inactive,–
O=C(NCc1cccnc1)C(=O)NCC(c1cccnc1)N1CCN(c2ccccc2)CC1 (configuration not stated),inactive,–
Fc1ccc2nc(Nc3nc4c(s3)CCCC4)sc2c1,2.24 µM (active),–
Cc1nc2ccc(C(=O)N3CCN(c4ccccc4)CC3)cc2s1,14.1 µM (active),–
COc1ccccc1-n1c(-c2ccc(C)cc2)cn2c3c(=O)n(C)c(=O)n(C)c3nc12,inactive,–
Cc1nc(NC(=O)c2ccc3c(c2)OCCO3)ccc1Br,12.6 µM (active),–
Cc1ccc(CNC(=O)CCc2c(C)nc3c(c(C)nn3-c3ccccc3)c2C)cc1,inactive,–
COc1ccc2c(c1)CCc1c(C(=O)N3CCCC3)noc1-2,inactive,–
Cc1ccc(-c2ccc(CN3C(C)C(=O)N(Cc4cn(CCC5OCCCO5)nn4)CCS3(=O)=O)cc2)cc1 (configuration not stated),inactive,–
CCOc1ccccc1C(=O)NCC(c1ccc(N(C)C)cc1)N1CCCC1 (configuration not stated),inactive,–
O=C(Oc1ccc(Br)cc1C(=S)N1CCOCC1)c1cccc([N+](=O)[O-])c1,inactive,–
COC(=O)c1scc(-c2ccc(C)cc2)c1S(=O)(=O)Nc1cc(Cl)c(OC)cc1OC,inactive,–

SMILES,Potency,growth rescue (activation)
Cc1sc2ncnc(N3CCC(C(=O)Nc4ccc(F)cc4Cl)CC3)c2c1C,15.8 µM (active),–
CC(C)(C)c1ccc(C(=O)Nc2ccc3c(c2)CCCN3C(=O)c2cccs2)cc1,–,18.3% [at 9.22 µM]
CCc1ccc(S(=O)(=O)n2ccnc2)cc1,inactive,–
COc1ccc(CNC(=O)COCc2cc(-c3cccs3)on2)cc1OC,inactive,–
COc1ccc(C2=NC3(CCCCC3)N(CC(=O)Nc3ccc(C(C)C)cc3)C2=O)cc1,inactive,–
Cc1[nH]c2ccccc2c1C(c1ccccc1)c1cccs1 (configuration not stated),25.1 µM (active),–
Cc1ccc(N(CC(=O)NCC(C)c2ccccc2)S(=O)(=O)N(C)C)cc1 (configuration not stated),inactive,–
Cc1ccc(-n2cnc3cc(C(=O)NCCC4=CCCCC4)ccc32)cc1Cl,inactive,–
CSC(=S)N/N=C/c1c[nH]c2ccccc12,12.6 µM (active),–
CCNC(=O)N1CCN(S(=O)(=O)c2ccc3c(c2)OCCCO3)CC1,inactive,–
COc1nc(N=C(N)N)nc2c(C)cccc12,inactive,–
CCN1CCN(C2CCCCC2NS(=O)(=O)c2ccc(Cl)cc2)CC1 (configuration not stated),inactive,–
Cc1ccc(S(=O)(=O)N2CCN(C(=O)Cc3sc(C)nc3-c3ccc(F)cc3)CC2)c(C)c1,35.5 µM (active),–
CCN(C(=O)C1CCCN(c2nc(-c3ccc(OC)cc3)no2)C1)c1ccc(OC)cc1 (configuration not stated),22.4 µM (active),–
CC(=O)c1ccc(OC(=O)N2CCOCC2)cc1,inactive,–
CCOC(=O)C1C(=O)NC(N2CCN(c3ccccc3)CC2)=NC1c1ccco1 (configuration not stated),inactive,–
COc1ccccc1CCNC(=O)c1cccn1-c1nnc(N2CCCCC2)s1,inactive,–
COC(=O)c1ccccc1NC(=O)c1ccc(COc2ccccc2Cl)o1,inactive,–
CCN(CC)S(=O)(=O)c1ccc2c(c1)N(CC(=O)NCc1ccccc1)C(=O)CS2,inactive,–
COc1ccc(S(=O)(=O)c2cn(C)c3cc(N4CCCCC4)c(F)cc3c2=O)cc1,inactive,–
